Experimental data: the supplement of paper PMC13380429
Values without a mark were called inactive.

Tested on: Vero E6 infected with SARS-CoV-2
Experiment: inhibition of SARS-CoV-2 cytopathic effect; higher = more antiviral protection, active = above 15
Settings: 48 h

SMILES | inhibition of SARS-CoV-2 cytopathic effect (1 nM) | inhibition of SARS-CoV-2 cytopathic effect (8.33 nM) | inhibition of SARS-CoV-2 cytopathic effect (100 nM) | inhibition of SARS-CoV-2 cytopathic effect (833.33 nM) | inhibition of SARS-CoV-2 cytopathic effect (10000 nM)
Nc1nc(Nc2ccccc2)nc2c1ncn2[C@@H]1O[C@H](CO)[C@@H](O)[C@H]1O | 2.4% | 4.07% | 1.9% | 1.06% | -2.77%
NS(=O)(=O)c1cc(C2(O)NC(=O)c3ccccc32)ccc1Cl (stereo not given) [chlorthalidone] | -0.87% | -0.18% | 4.69% | -3.83% | -3.63%
CC(C)(C)NCC(O)c1cc(Cl)c(N)c(Cl)c1 (stereo not given) [clenbuterol] | -0.45% | -0.13% | 1.96% | -0.35% | -2.77%
C[C@]12CCC(=O)C=C1CC[C@@H]1[C@@H]2CC[C@@]2(C)[C@H]1CC[C@]2(C)O [17-alpha-Methyltestosterone] | 0.59% | 1.3% | -0.05% | 1.19% | 1.92%
O=C(NCCO)c1cc(C(=O)NCCO)cc(C(=O)NCCO)c1 | -0.77% | -1.01% | -1.2% | -1.25% | 0.61%
Cc1cncc(CN2CCC(=C3c4ccc(Cl)cc4CCc4cccnc43)CC2)c1 [rupatadine] | -0.79% | -0.26% | 2.27% | 2.5% | -9.2%
C[C@@H](c1ccc2nccn2c1)n1nnc2ncc(-c3cnn(C)c3)nc21 [savolitinib] | 0.39% | -0.4% | -0.3% | 0.87% | 1.9%
CC(=O)OCC(=O)[C@@]1(O)CC[C@H]2[C@@H]3CCC4=CC(=O)CC[C@]4(C)[C@H]3C(=O)C[C@@]21C [cortisone-acetate] | -0.91% | -1.31% | -1.03% | 0.49% | 0.27%
CCCCC/C=C\C=C\CCCCCCCCC(=O)O [trans-10,cis-12-conjugated-linoleic-acid] | -0.53% | -2.2% | -2.88% | -2.64% | 7.84%
CCCCCCCCCCCC(=O)O [lauric-acid] | 0.97% | 2.75% | 0.72% | -1.45% | -1.99%
CC(C)(C)C(=O)OCC(=O)[C@H]1CC[C@H]2[C@@H]3CCC4=CC(=O)CC[C@]4(C)[C@H]3CC[C@]12C [desoxycorticosterone-pivalate] | -1.6% | 0.71% | -0.4% | -0.12% | 0.98%
NC(=O)Cc1cccc(C(=O)c2ccccc2)c1N [nepafenac] | -0.09% | 1.07% | -0.56% | -1.36% | -2.65%
OCc1ccccc1O [salicyl-alcohol] | -0.86% | -1.41% | 0.06% | 4.76% | 0.29%
CC(O)CN1CCN(CC(=O)[O-])CCN(CC(=O)[O-])CCN(CC(=O)[O-])CC1.[Gd+3] (stereo not given) [gadoteridol] | 0.66% | -0.76% | 0.17% | 0.32% | -3.99%
CC[C@@H](C)Nc1cc(C(=O)N[C@H]2C[C@H]3CC[C@@H](C2)N3c2ccc(C(=O)C3CC3)cn2)c(C)cc1C(N)=O | 1.52% | 1.25% | -3.63% | 2.73% | 1.28%
CSc1ccc2c(c1)[C@H](N1CCN(C)CC1)Cc1ccccc1S2 (racemic) [metitepine] | 0.91% | 0.58% | -0.78% | -2.3% | 16.2% (active)
CN1CCN(c2nc3ccccc3nc2Cl)CC1 | -3.46% | -0.96% | -3.46% | 0.73% | 5.89%
CCn1cc(C(=O)O)c(=O)c2cc(F)c(N3CCNCC3)cc21 [norfloxacin] | 2.7% | 2.29% | 3.02% | -0.29% | 3.46%
Oc1ccc(O)cc1 [hydroquinone] | -0.8% | 2.88% | 1.25% | 1.2% | 1.62%
